PMC7862700, “An all-to-all approach to the identification of sequence-specific readers for epigenetic DNA modifications on cytosine”

Key:
Experiment in all cases: DAPPL (digital affinity profiling via proximity ligation, sequencing); 10 mM Tris-HCl pH 7.5, 50 mM NaCl, 1 mM DTT, 4% glycerol, room temperature, 30 min; GST-TFs on glutathione beads, 16-mer random dsDNA library, 0.1% formaldehyde crosslink after washing; high values mean tight binding
Details in all cases: protein: recombinant; tags: N-terminal GST; dsDNA, one strand shown
ERF = molecular target: T1, ERF (Homo sapiens, UniProt P50548 1-548)
T1 sequence: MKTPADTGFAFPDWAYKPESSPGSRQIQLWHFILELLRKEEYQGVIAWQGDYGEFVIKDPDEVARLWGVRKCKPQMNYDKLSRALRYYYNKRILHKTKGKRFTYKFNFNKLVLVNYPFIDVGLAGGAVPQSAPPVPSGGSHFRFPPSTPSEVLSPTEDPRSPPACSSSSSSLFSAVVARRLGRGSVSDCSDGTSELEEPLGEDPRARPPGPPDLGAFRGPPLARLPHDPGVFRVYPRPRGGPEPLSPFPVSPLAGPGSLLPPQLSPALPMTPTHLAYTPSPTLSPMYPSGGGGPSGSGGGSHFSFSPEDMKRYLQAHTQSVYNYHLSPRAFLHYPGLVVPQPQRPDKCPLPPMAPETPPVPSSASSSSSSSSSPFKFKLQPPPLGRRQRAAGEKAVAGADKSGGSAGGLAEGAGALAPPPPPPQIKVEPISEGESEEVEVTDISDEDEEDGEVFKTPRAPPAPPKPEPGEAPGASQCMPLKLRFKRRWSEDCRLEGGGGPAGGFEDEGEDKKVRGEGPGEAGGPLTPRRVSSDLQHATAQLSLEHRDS
In short: (§1)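 Beads coated with glutathione captured GST-fused human transcription factors that had been expressed in yeast, and the factors were then given DNA barcodes and pooled with a tag-only sample. The pools were incubated with 200 nmole of a random double-stranded 16-mer DNA library in Tris/NaCl/DTT/glycerol buffer for 30 min at room temperature, washed, crosslinked with 0.1% formaldehyde and proximity-ligated with BsaI/T4 ligase at 37 °C for 1 h. PCR amplification and Illumina NextSeq500 sequencing came last. Binding signal is each hexamer's read frequency for a factor divided by its frequency for the tag-only sample.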

ETV3L = molecular target: T2, ETV3L (Homo sapiens, UniProt Q6ZN32 1-361)
T2 sequence: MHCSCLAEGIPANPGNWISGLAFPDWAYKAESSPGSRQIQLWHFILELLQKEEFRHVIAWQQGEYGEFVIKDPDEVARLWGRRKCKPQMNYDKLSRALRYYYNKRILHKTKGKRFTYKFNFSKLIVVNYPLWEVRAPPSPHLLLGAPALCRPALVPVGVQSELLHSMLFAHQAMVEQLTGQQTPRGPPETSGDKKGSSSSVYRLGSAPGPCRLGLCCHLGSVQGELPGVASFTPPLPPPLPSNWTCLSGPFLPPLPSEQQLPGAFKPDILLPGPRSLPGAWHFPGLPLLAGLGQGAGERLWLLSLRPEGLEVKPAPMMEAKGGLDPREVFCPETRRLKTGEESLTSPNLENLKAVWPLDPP
In short: as §1

ETS2 = molecular target: T3, ETS2 (Homo sapiens, UniProt P15036 1-469)
T3 sequence: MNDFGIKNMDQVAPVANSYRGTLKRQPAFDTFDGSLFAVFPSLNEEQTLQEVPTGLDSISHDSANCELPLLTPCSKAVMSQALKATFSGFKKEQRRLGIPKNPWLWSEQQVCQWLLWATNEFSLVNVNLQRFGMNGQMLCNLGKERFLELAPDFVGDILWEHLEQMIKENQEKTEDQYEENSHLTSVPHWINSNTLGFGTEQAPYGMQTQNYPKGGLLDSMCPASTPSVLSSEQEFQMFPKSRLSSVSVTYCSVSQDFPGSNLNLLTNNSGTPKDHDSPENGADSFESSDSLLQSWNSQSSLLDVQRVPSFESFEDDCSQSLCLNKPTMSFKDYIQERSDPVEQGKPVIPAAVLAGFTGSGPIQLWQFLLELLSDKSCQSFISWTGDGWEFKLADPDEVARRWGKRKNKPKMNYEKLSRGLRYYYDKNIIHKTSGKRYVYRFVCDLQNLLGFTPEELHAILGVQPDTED
In short: as §1

SPDEF = molecular target: T4, SPDEF (Homo sapiens, UniProt O95238 1-335)
T4 sequence: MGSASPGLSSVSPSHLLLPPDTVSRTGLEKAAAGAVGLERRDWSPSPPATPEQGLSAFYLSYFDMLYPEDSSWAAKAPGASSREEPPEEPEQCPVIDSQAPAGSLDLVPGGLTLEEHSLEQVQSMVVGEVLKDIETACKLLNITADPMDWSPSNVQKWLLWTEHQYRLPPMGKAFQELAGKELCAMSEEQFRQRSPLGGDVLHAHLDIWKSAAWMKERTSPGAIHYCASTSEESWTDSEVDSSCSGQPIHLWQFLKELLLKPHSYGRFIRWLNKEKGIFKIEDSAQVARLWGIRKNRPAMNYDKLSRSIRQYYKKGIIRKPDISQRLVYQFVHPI
In short: as §1

ETV7 = molecular target: T5, ETV7 (Homo sapiens, UniProt Q9Y603 1-341)
T5 sequence: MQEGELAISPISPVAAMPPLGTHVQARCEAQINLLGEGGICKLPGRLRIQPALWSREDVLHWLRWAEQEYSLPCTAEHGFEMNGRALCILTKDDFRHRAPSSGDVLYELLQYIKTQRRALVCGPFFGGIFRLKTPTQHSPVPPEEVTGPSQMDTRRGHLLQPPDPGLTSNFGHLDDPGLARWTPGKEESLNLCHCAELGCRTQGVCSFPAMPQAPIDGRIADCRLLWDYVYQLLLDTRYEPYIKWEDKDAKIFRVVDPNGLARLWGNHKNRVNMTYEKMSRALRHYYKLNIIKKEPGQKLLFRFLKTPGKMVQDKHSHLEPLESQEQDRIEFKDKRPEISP
In short: as §1

ELF5 = molecular target: T6, ELF5 (Homo sapiens, UniProt Q9UKW6-2 1-255)
T6 sequence: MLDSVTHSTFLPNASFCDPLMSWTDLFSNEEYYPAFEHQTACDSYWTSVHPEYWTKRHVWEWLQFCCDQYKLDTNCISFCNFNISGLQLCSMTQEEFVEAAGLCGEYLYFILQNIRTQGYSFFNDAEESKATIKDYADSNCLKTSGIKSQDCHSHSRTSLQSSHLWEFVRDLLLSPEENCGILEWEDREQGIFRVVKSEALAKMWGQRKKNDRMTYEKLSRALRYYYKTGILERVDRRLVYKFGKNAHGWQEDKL
In short: as §1

ETV3 = molecular target: T7, ETV3 (Homo sapiens, UniProt P41162-2 1-143)
T7 sequence: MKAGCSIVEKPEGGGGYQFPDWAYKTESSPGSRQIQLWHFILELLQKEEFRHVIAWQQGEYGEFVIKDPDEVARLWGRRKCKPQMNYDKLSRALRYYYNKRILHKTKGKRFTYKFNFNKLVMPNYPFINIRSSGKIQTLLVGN
In short: as §1

ETV6 = ETV6 (Homo sapiens, UniProt P41212 1-452)
Chain of ETV6 (P41212 whole entry): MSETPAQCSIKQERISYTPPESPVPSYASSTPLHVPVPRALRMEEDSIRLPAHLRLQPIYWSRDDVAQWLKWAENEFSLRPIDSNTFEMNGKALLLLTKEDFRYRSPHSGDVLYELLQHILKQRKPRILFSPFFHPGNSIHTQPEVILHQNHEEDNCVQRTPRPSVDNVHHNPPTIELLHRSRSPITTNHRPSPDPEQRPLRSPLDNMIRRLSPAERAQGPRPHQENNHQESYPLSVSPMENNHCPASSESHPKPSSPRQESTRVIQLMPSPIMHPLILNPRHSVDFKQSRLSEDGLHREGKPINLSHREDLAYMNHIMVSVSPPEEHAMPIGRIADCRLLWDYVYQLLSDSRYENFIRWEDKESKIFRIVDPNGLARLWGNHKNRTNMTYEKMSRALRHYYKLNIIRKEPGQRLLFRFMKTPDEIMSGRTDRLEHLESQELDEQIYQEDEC
In short: as §1

Row | Sequence | binding signal (ERF) | binding signal (ETV3L) | binding signal (ETS2) | binding signal (SPDEF) | binding signal (ETV7) | binding signal (ELF5) | binding signal (ETV3) | binding signal (ETV6)
1 | TTGGGG | 1.39 fold enrichment (6-mer frequency, TF over GST control) | 1.3 fold enrichment (6-mer frequency, TF over GST control) | 1.25 fold enrichment (6-mer frequency, TF over GST control) | 1.17 fold enrichment (6-mer frequency, TF over GST control) | 1.12 fold enrichment (6-mer frequency, TF over GST control) | 1.14 fold enrichment (6-mer frequency, TF over GST control) | 1.13 fold enrichment (6-mer frequency, TF over GST control) | 1.26 fold enrichment (6-mer frequency, TF over GST control)
2 | CTTCGA | 1.41 fold enrichment (6-mer frequency, TF over GST control) | 1.37 fold enrichment (6-mer frequency, TF over GST control) | 1.36 fold enrichment (6-mer frequency, TF over GST control) | 1.3 fold enrichment (6-mer frequency, TF over GST control) | 1.44 fold enrichment (6-mer frequency, TF over GST control) | 1.27 fold enrichment (6-mer frequency, TF over GST control) | 1.16 fold enrichment (6-mer frequency, TF over GST control) | 1.43 fold enrichment (6-mer frequency, TF over GST control)
3 | TTCTGG | 1.35 fold enrichment (6-mer frequency, TF over GST control) | 1.23 fold enrichment (6-mer frequency, TF over GST control) | 1.19 fold enrichment (6-mer frequency, TF over GST control) | 1.23 fold enrichment (6-mer frequency, TF over GST control) | 1.21 fold enrichment (6-mer frequency, TF over GST control) | 1.22 fold enrichment (6-mer frequency, TF over GST control) | 1.2 fold enrichment (6-mer frequency, TF over GST control) | 1.32 fold enrichment (6-mer frequency, TF over GST control)
4 | CTTTTT | 1.31 fold enrichment (6-mer frequency, TF over GST control) | 1.35 fold enrichment (6-mer frequency, TF over GST control) | 1.31 fold enrichment (6-mer frequency, TF over GST control) | 1.32 fold enrichment (6-mer frequency, TF over GST control) | 1.37 fold enrichment (6-mer frequency, TF over GST control) | 1.31 fold enrichment (6-mer frequency, TF over GST control) | 1.24 fold enrichment (6-mer frequency, TF over GST control) | 1.3 fold enrichment (6-mer frequency, TF over GST control)
5 | CAAAAA | 1.15 fold enrichment (6-mer frequency, TF over GST control) | 1.15 fold enrichment (6-mer frequency, TF over GST control) | 1.12 fold enrichment (6-mer frequency, TF over GST control) | 1.07 fold enrichment (6-mer frequency, TF over GST control) | 1.1 fold enrichment (6-mer frequency, TF over GST control) | 1.07 fold enrichment (6-mer frequency, TF over GST control) | 1.12 fold enrichment (6-mer frequency, TF over GST control) | 1.12 fold enrichment (6-mer frequency, TF over GST control)
6 | CGCTTT | 1.24 fold enrichment (6-mer frequency, TF over GST control) | 1.26 fold enrichment (6-mer frequency, TF over GST control) | 1.36 fold enrichment (6-mer frequency, TF over GST control) | 1.2 fold enrichment (6-mer frequency, TF over GST control) | 1.4 fold enrichment (6-mer frequency, TF over GST control) | 1.25 fold enrichment (6-mer frequency, TF over GST control) | 1.3 fold enrichment (6-mer frequency, TF over GST control) | 1.31 fold enrichment (6-mer frequency, TF over GST control)
7 | CTACAC | 1.31 fold enrichment (6-mer frequency, TF over GST control) | 1.4 fold enrichment (6-mer frequency, TF over GST control) | 1.25 fold enrichment (6-mer frequency, TF over GST control) | 1.39 fold enrichment (6-mer frequency, TF over GST control) | 1.25 fold enrichment (6-mer frequency, TF over GST control) | 1.36 fold enrichment (6-mer frequency, TF over GST control) | 1.39 fold enrichment (6-mer frequency, TF over GST control) | 1.36 fold enrichment (6-mer frequency, TF over GST control)
